Results on 30 sequences are retold here after the OligoGym collection.
Also: reference of the scale not given here.

For one test, the target named is ELF2. The test is described as follows: pooled miR-30 sensor sort-seq; sequence = guide strand. As to conditions: shRNA.
Consider TATGTTTTTCGGCATATCCTTG, for which the sensor-assay potency score (higher = more potent) was -0.943.

TTGTCTTATCTGTACAGTGTGC: the sensor-assay potency score (higher = more potent) was -0.612. Still for that read-out and setting: with TTCACTTTTGTCATCATCTATG the figure was -0.773; with TAGTAGTATCTCAAAGCTCGTC, -0.0908; with TATCCTTGAACTGATATACAAG, -1.19. On the same count and under the same terms, next, TTGATAGTCTCATTACAGGTGT: -0.336; TATGACTGCACTGATAACTCGA: 0.372.

With TTTTATCTTGAAGTAGATCTAA, the sensor-assay potency score (higher = more potent) was -0.166. With TTTATCTTGAAGTAGATCTAAA, the sensor-assay potency score (higher = more potent) was -0.649. On the same count and under the same terms, next, TTGTCTGCAGTTGACACTGTGC: -0.232.

The target in the next test is EMD. Described as above. Particulars: shRNA.
Take TTCTTCTCGTAAAGCCTACGAG: the sensor-assay potency score (higher = more potent) is -0.852. Same read-out and setting: next, AATGAAGTCACTGACTGGCGGA: -0.824; TCTGGTAGAGTAAAGCGTCCTC: 0.201; ATCTTCTTCTCGTAAAGCCTAC: -1.02. On to TATCCTTGCACTCCTCTTCAGA, for which the sensor-assay potency score (higher = more potent) is -0.66. Still for that read-out and setting: with TAGTAGTCGTCATTGTAGCCCT the figure was -0.272; with TGCTCTGGTAGAGTAAAGCGTC, -0.878.

Consider TAGGATAATAGGACAGGTCCAG, for which the sensor-assay potency score (higher = more potent) is -0.423.

For TAGTGCGTGATGCTCTGGTAGG, the sensor-assay potency score (higher = more potent) is -0.899. Turning to ATCGTCATCATGCACCTGGTGA, the sensor-assay potency score (higher = more potent) was -0.488.

For the sequence TACATATCTGCATCCCCTCTAG, the sensor-assay potency score (higher = more potent) was -0.434. The same measure, in the same setting: next, AAGAAGACAAAAGATCGTCATC: -1.25. Still for that read-out and setting: next, TAATAGGACAGGTCCAGGGAGC: -1.25.

Consider TTCCCTATCCTTGCACTCCTCT, for which the sensor-assay potency score (higher = more potent) was -0.239. As for TCGAAGATCTTCTTCTCGTAAA, the sensor-assay potency score (higher = more potent) is -1.01. Same read-out and setting: with TCGTACTCGAAGATCTTCTTCT the figure was 0.284; with TACGAGTTGATCCTACTACAGG, -1.33. The same measure, in the same setting: next, TAGCTCTCTTCATAGTAGTCGT: -0.538; TACTCGAAGATCTTCTTCTCGT: -0.0297; TAGTCGTCATTGTAGCCCTTGC: -0.858.
